# Reference: PubChem BioAssay (NCATS)
# Values joined by “and” are separate entries in the source; they are usually repeats but may differ in a detail not shown here. Identical values can stand only once. A number with no mark means an inactive call. Records with an inconclusive call do not appear. Where a call stands in place of a potency, no number is given. Active and inactive are the calls of the source. Unless noted, calls follow the shape of the dose curve; as a rule, active = well fitted curve in the direction sought with a large enough effect; inconclusive = small, poorly fitted or top-dose-only effect, or another doubt; inactive = no such curve, though single readings can be large; an effect the other way counts as inactive or inconclusive.
# Key:
# [1] = Stat Signaling Pathway (AID 446; active = well fitted curve in either direction with a large enough effect, not every such curve was filed as active;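 also: ME-180 cervical cancer cells given 40 pM IL-6 alongside compound; SIE-controlled beta-lactamase reporter measured as 460/530 nm FRET emission ratio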); conditions: ME-180 SIE beta-lactamase reporter, IL-6 stimulated, 5 h
# Method in brief: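 ME-180 cells carrying a SIE-driven beta-lactamase reporter are stimulated with 40 pM IL-6 for 5 h at 37C in the presence of compound. The 460/530 nm FRET substrate ratio is read after 2.5 h at RT. Data are normalised to 300 pM IL-6 and to 125 nM JAK inhibitor controls.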
# [2] = target: Glucocorticoid receptor (Homo sapiens) (UniProt P04150); test: GR-GFP Redistribution (AID 450;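 active = compounds whose dose series gives a full or clear partial fitted curve of increased nuclear translocation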; also: potency is read from the fitted curve at half-maximal effect); conditions: U2OS GR-GFP nuclear translocation, laser cytometry, 2 h
# Glucocorticoid receptor (Homo sapiens), sequence (P04150 whole entry, looked up, the tested form may be a part): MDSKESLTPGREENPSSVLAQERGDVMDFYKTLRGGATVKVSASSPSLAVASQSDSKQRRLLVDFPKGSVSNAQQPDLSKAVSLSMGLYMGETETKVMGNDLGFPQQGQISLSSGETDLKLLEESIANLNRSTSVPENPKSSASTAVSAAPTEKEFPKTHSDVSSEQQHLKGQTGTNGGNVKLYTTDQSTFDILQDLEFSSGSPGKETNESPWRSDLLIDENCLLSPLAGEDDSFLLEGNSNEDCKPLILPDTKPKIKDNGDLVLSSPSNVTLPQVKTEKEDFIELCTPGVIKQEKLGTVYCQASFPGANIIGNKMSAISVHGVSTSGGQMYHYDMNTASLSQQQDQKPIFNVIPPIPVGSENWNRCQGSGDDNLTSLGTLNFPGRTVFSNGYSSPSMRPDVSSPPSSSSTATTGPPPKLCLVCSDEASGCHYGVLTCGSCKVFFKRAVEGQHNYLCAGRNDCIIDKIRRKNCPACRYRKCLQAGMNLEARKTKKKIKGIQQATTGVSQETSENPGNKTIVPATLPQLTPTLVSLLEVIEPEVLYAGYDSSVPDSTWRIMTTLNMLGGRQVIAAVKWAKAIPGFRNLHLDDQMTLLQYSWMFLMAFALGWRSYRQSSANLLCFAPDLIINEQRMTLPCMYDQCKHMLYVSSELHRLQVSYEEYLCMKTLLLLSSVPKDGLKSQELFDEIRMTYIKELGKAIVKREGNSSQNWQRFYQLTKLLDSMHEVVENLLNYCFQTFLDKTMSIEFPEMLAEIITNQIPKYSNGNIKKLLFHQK
# [3] = target: Glucocorticoid receptor (Homo sapiens) (UniProt P04150); test: GR-EFC Redistribution (AID 451; calls by dose curve; also: potency is read from the fitted curve at half-maximal effect); conditions: CHO-K1 GR-EFC translocation, beta-gal luminescence, 2 h
# Method in brief: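 CHO-K1 cells expressing nuclear EA and GR-ED fragments of b-gal; compounds titrated up to 46 uM final, 2 h at 37 C. GR nuclear translocation read as complemented b-gal luminescence after 1 h RT detection.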
# [4] = target: Mitogen-activated protein kinase 10 (Mus musculus) (UniProt Q61831); test: JNK3 AlphaScreen Assay (AID 530; active = well fitted curve in either direction with a large enough effect, not every such curve was filed as active;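 also: kinase came from lysate of stimulated human HepG2 cells; signal reports phosphorylation of biotinylated GST-cJun 1-79 at Ser73 with 10 µM ATP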); conditions: JNK3 lysate, c-Jun phosphorylation; series mostly up to 57.1 µM
# Method in brief: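 qHTS format: compounds tested as titrations against IL-1beta/TNF-alpha-activated HepG2 lysate JNK3 with biotin-GST-cJun substrate and 10 uM ATP at room temperature. Loss of anti-phospho-cJun AlphaScreen signal indicates inhibition.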
# [5] = target: 3',5'-cyclic-AMP phosphodiesterase 4B (Homo sapiens) (UniProt Q07343); test: qHTS Assay for Inhibitors of PDE-IV (AID 607; active = well fitted activation curve with a large enough effect in the main read-out, with a control signal flat, not every such curve was filed as active); conditions: HEK293 ACTOne CNG channel cells, membrane potential fluorescence; series mostly up to 22.9 µM
# 3',5'-cyclic-AMP phosphodiesterase 4B (Homo sapiens), sequence (Q07343 whole entry, looked up): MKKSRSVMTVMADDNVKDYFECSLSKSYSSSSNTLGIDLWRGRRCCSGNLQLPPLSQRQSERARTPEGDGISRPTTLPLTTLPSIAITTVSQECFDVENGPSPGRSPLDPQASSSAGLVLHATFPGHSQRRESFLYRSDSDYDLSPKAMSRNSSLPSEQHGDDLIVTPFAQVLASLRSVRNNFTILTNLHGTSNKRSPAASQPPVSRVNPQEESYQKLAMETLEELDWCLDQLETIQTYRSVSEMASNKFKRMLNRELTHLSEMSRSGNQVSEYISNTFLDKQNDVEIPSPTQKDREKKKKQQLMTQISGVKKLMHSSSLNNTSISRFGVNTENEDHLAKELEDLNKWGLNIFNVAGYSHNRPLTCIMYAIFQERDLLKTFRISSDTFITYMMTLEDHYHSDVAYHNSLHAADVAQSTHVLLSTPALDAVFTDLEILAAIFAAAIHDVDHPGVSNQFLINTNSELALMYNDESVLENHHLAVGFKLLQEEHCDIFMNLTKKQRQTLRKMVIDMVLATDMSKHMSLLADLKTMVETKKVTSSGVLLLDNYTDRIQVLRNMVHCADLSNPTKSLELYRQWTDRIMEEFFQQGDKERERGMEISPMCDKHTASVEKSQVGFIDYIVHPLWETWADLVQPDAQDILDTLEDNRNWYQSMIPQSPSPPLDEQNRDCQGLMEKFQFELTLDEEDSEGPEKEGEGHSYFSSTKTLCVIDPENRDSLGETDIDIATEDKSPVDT
# Method in brief: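 HEK293 ACTOne cells with CNG channel (1000/well), endogenous PDE4; membrane potential dye, compounds up to 22.9 uM final. Fluorescence Ex 535/Em 590; RO 20-1724 (100 uM final) as reference.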
# [6] = Cell Viability - N2a (AID 540); conditions: N2a mouse neuroblastoma cell viability; activity change, negative = cytotoxicity: at 92.2 µM (top of the series); also: nearly all actives have a fitted effect of over 45% in size; also: potency is read from the fitted curve at half-maximal effect
# Method in brief: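 Mouse neuroblastoma N2a cells (1500/well) were preincubated 5 hr at 37 °C, then exposed to compounds for 40 hr at 37 °C in complete medium. Viability was read as intracellular ATP by CellTiter-Glo luminescence; AC50 from Hill fits.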
# [7] = Cell Viability - NIH 3T3 (AID 541); conditions: NIH 3T3 cell viability, qHTS; activity change, negative = cytotoxicity: at 92.2 µM (top of the series); also: nearly all actives have a fitted effect of over 25% in size; also: potency is read from the fitted curve at half-maximal effect
# Method in brief: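 NIH 3T3 mouse embryo fibroblasts (1000 cells/well) were plated in complete medium and treated with compound for 40 hr at 37 °C. Viability was read as intracellular ATP by CellTiter-Glo luminescence; AC50 values came from Hill-equation fits of concentration-response data.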
# [8] = Cell Viability - HUV-EC-C (AID 542); conditions: HUV-EC-C endothelial cell viability, qHTS; series mostly up to 92.2 µM; also: nearly all actives have a fitted effect of over 35% in size; also: potency is read from the fitted curve at half-maximal effect
# Method in brief: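 HUV-EC-C normal human vascular endothelial cells, 1000 cells/well, pre-incubated 5 hr at 37 °C, then exposed to compounds for 40 hr at 37 °C in complete medium. Viability measured as intracellular ATP by CellTiter-Glo luminescence; AC50 from Hill fits.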
# [9] = Cell Viability - H-4-II-E (AID 543); conditions: H-4-II-E rat hepatoma viability; series mostly up to 92.2 µM; also: nearly all actives have a fitted effect of over 35% in size; also: potency is read from the fitted curve at half-maximal effect
# Method in brief: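 Rat hepatoma H-4-II-E cells (1500/well) were plated, incubated 5 hr at 37 °C, then exposed to compounds for 40 hr at 37 °C. Cellular ATP was read by CellTiter-Glo luminescence; AC50 came from Hill-equation fits of concentration-response data.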
# [10] = Cell Viability - SH-SY5Y (AID 544); conditions: SH-SY5Y neuroblastoma cell viability; viability change, negative = cytotoxic: at 92.2 µM (top of the series); also: nearly all actives have a fitted effect of over 55% in size; also: potency is read from the fitted curve at half-maximal effect
# Method in brief: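 Human neuroblastoma SH-SY5Y cells (1500/well) in complete medium were exposed to compounds for 40 hr at 37 °C; intracellular ATP was then quantified by CellTiter-Glo luminescence after 20 min at room temperature. AC50 came from Hill-equation concentration-response fits.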
# [11] = Cell Viability - Renal Proximal Tubule (AID 545); conditions: renal proximal tubule cells viability, primary cells of rat origin; activity change, negative = cytotoxicity: at 91.7 µM (top of the series); also: nearly all actives have a fitted effect of over 40% in size
# Method in brief: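 Viability taken as intracellular ATP (CellTiter-Glo luminescence) after 40 hr, 37 °C compound treatment of primary proximal tubule cells from rat kidney, 1000 cells/well; Hill-equation fits of qHTS concentration-response data gave AC50.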
# [12] = Cell Viability - Mesenchymal (AID 546); conditions: mesenchymal cells viability, qHTS; activity change, negative = cytotoxicity: at 91.7 µM (top of the series);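 also: cells exposed to compound for 40 hours before reading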
# Method in brief: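 Human kidney mesenchymal cells from normal renal glomeruli, 1000 cells/well, rested 5 hr at 37 °C, then treated 40 hr at 37 °C in complete medium. Cellular ATP read by CellTiter-Glo luminescence; AC50 from Hill-equation fits.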
# [13] = Cellular Toxicity (caspase-3) HepG2 (AID 654); conditions: HepG2 caspase-3 activation, luminescence; series mostly up to 92.2 µM;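 also: cells exposed to compound for 16 hours before reading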
# Method in brief: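 HepG2 cells (1500/well) in complete medium were treated with compounds for 16 hr at 37 °C. Caspase-3/7 activity was then read as luminescence from peptide-aminoluciferin cleavage. AC50 came from Hill fits, normalized to DMSO and 100 uM tamoxifen.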
# [14] = Cellular Toxicity (caspase-3) Jurkat (AID 655); conditions: Jurkat caspase-3 activation, luminescence; series mostly up to 92.2 µM;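 also: cells exposed to compound for 16 h at 37 °C before reading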; also: potency is read from the fitted curve at half-maximal effect
# Method in brief: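 Luminescent Caspase-Glo 3/7 read-out (20 min, room temperature) after 16 h compound treatment at 37 C of 5000 Jurkat cells per well. AC50 derived by Hill-equation fitting, scaled between DMSO basal and 100 uM tamoxifen stimulation.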
# [15] = Cellular Toxicity (caspase-3) HUV-EC-C (AID 656); conditions: HUV-EC-C cells, caspase-3 activation (apoptosis), vehicle = 0, 100 µM tamoxifen = 100%; series mostly up to 92.2 µM
# Method in brief: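 Luminescent Caspase-Glo 3/7 readout after 16 h, 37 °C compound exposure of HUV-EC-C endothelial cells, 1000 per well, complete medium. AC50 derived by Hill fitting, with DMSO as baseline and 100 uM tamoxifen as full activation.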
# [16] = Cellular Toxicity (caspase-3) SHSY5Y (AID 657); conditions: SH-SY5Y caspase-3 activation, DMSO zero, 10 µM staurosporine = 100%; series mostly up to 91.7 µM
# Method in brief: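 Luminescent Caspase-Glo 3/7 read-out, 1 hr room temperature, follows 16 hours of compound treatment of SH-SY5Y cells at 37 °C. Normalization: DMSO basal, 10 uM staurosporine as 100%; AC50 values from Hill-equation concentration-response fits.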
# [17] = Cellular Toxicity (caspase-3) BJ (AID 658); conditions: BJ fibroblasts, luminescence, normalized: DMSO 0%, staurosporine 100%; series mostly up to 91.7 µM
# Method in brief: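 BJ human foreskin fibroblasts, 1000 cells/well, treated 16 hours at 37 °C in complete medium; caspase 3/7 activity by Caspase-Glo luminescence after 1 hr at room temperature. Normalized to DMSO and 10 uM staurosporine; AC50 from Hill fits.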
# [18] = Cellular Toxicity (caspase-3) MRC-5 (AID 659); conditions: MRC-5 cells, luminescence, normalized: DMSO 0%, 10 µM staurosporine 100%; series mostly up to 91.7 µM
# Method in brief: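 MRC-5 human normal lung fibroblasts, 1500 cells/well, treated 16 h at 37 °C in complete medium. Caspase 3/7 measured by Caspase-Glo luminescence after 1 h at room temperature. Normalized to DMSO and 10 uM staurosporine; AC50 from Hill fit.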
# [19] = Cellular Toxicity (caspase-3) Mesangial (AID 660); conditions: mesangial cells; Potency: caspase-3 activation; series mostly up to 91.7 µM;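 also: cells exposed to compound for 16 h before the caspase read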
# Method in brief: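 Human renal glomerular mesangial cells (1000/well) were treated with compounds for 16 h at 37 °C in complete medium, then caspase 3/7 activity was read by Caspase-Glo luminescence. Data were normalized to DMSO and 100 uM tamoxifen; AC50 from Hill fits.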
# [20] = Cellular Toxicity (caspase-3) SK-N-SH (AID 661); conditions: SK-N-SH caspase-3 activation, qHTS; series mostly up to 91.7 µM
# Method in brief: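 SK-N-SH human neuroblastoma cells (1500/well) were treated with compounds for 16 hr at 37 °C in complete medium; caspase 3/7 activity was read by Caspase-Glo luminescence. AC50 came from Hill fits of data normalized to DMSO and 10 uM staurosporine.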
compound,measurement,setting,value
Cc1c(N)c(=O)n(-c2ccccc2)n1C,"activity, negative = inhibition",[1]; at 17.2 µM (top of the series),3.23%
same,Potency,[2],> 20.6 µM
same,Potency,[3],> 20.6 µM
same,Potency,[4],inactive
same,outcome,[5],inactive
C=C[C@H]1CN2CC[C@@H]1C[C@@H]2[C@@H](O)c1ccnc2ccc(OC)cc12,"activity, negative = inhibition",[1]; at 38 µM (top of the series),-15% and 18.5%
Nc1nc(Cl)nc2c1ncn2[C@@H]1O[C@H](CO)[C@@H](O)[C@H]1O,Potency,[2],> 20.6 µM
Nc1ccc(O)c(C(=O)O)c1,"activity, negative = inhibition",[1]; at 17.2 µM (top of the series),-23.9%
same,Potency,[2],> 20.6 µM
same,Potency,[3],> 20.6 µM
same,Potency,[4],inactive
same,Potency,[6],inactive
same,Potency,[7],inactive
same,Potency,[8],inactive
same,Potency,[9],inactive
same,Potency,[10],inactive
same,"activity change, negative = cytotoxicity",[11],10.5%
same,Potency,[12],inactive
same,outcome,[5],inactive
same,Potency,[13],inactive
same,Potency,[14],inactive
same,outcome,[15],inactive
same,outcome,[16],inactive
same,outcome,[17],inactive
same,outcome,[18],inactive
same,Potency,[19],inactive
same,Potency,[20],inactive
c1cnc2c(c1)ccc1cccnc12,"activity, negative = inhibition",[1]; at 38 µM (top of the series),-9.47%
same,Potency,[2],> 46 µM
same,Potency,[3],> 46 µM and > 9.22 µM
same,Potency,[4],inactive
same,Potency,[6],3.98 µM (active)
same,Potency,[7],2.51 µM (active)
same,Potency,[8],12.6 µM (active)
same,Potency,[9],2.51 µM (active)
same,Potency,[10],5.01 µM (active)
same,"activity change, negative = cytotoxicity",[11],-87.9% (active)
same,Potency,[12],inactive
same,outcome,[5],inactive
same,Potency,[13],inactive
same,Potency,[14],6.31 µM (active)
same,outcome,[15],inactive
same,outcome,[16],inactive
same,outcome,[17],inactive
same,outcome,[18],inactive
same,Potency,[19],inactive
same,Potency,[20],inactive
Cc1nc2sccn2c(=O)c1CCN1CCC(=C(c2ccccc2)c2ccc(F)cc2)CC1,"activity, negative = inhibition",[1]; at 17.2 µM (top of the series),-13.7%
same,"activity, negative = inhibition",[1]; at 38 µM (top of the series),13.4%
same,Potency,[2],> 46 µM and > 20.6 µM
same,Potency,[3],> 46 µM
same,outcome,[5],inactive
NCCCS(=O)(=O)O,"activity, negative = inhibition",[1]; at 38 µM (top of the series),-2.17%
same,Potency,[2],> 46 µM
same,Potency,[3],> 46 µM
same,Potency,[4],inactive
same,outcome,[5],inactive
Cc1ccc(C(=O)c2ccc(CC(=O)O)n2C)cc1,"activity, negative = inhibition",[1]; at 17.2 µM (top of the series),-8.7%
same,Potency,[4],inactive
same,outcome,[5],inactive
CC1(C)S[C@@H]2[C@H](NC(=O)[C@H](N)c3ccccc3)C(=O)N2[C@H]1C(=O)O,"activity, negative = inhibition",[1]; at 17.2 µM (top of the series),1.21%
same,Potency,[4],inactive
same,Potency,[6],inactive
same,Potency,[7],inactive
same,Potency,[8],inactive
same,Potency,[9],inactive
same,Potency,[10],inactive
same,"activity change, negative = cytotoxicity",[11],-5.39%
same,Potency,[12],inactive
same,Potency,[13],inactive
same,Potency,[14],inactive
same,outcome,[15],inactive
same,outcome,[16],inactive
same,outcome,[17],inactive
same,outcome,[18],inactive
same,Potency,[19],inactive
same,Potency,[20],inactive
